This passage reports inhibition results from PubChem BioAssay AID588689 (Southern Research Specialized Biocontainment Screening …, 2011).

The assay deals with Genome polyprotein (Dengue virus type 2 (strain 16681-PDK53)) (UniProt P29991). Put plainly: Dengue-2 NS5 methyltransferase inhibitors, primary screen, biochemical, confirmation dose response (AID 588689). The note with it: Dengue-2 NS5 methyltransferase capping enzyme assay, at 25 µM, stronger effect = higher value.
[1] abbreviates: measured here: pilot screen replicate inhibition.

Among all 340,000 compounds or so, about 1,000 (0.29%) were called active. Cut-off read from the data, not from the text of the source: inconclusive = inhibition above about 29% without an active follow-up result; inactive = below that. A selection follows. Results with a measured potency or affinity are listed apart.

With `CC(=O)c1ccc(Sc2ccccc2)c([N+](=O)[O-])c1`, the inhibition is 3.06% (inactive).

Take `Nc1ccccc1Sc1ccc(C(=O)c2ccccc2C(=O)O)cc1[N+](=O)[O-]`: the inhibition was 17.6% (inactive).

Take `COc1ccc(C(=O)c2coc(-c3ccccc3C(=O)O)c2C(=O)O)cc1`: the inhibition is 2.56% (inactive).

In the case of `O=C1c2ccccc2C(=O)c2c1oc(C(F)(F)F)c2C(=O)c1ccccc1`, the inhibition was -2.07% (inactive).

For `Cc1ccc(C(=O)c2c[nH]cc2-c2ccccc2)cc1`, the inhibition is -3.21% (inactive).

`Cc1ccc(C(=O)c2c(C)oc3c2C(=O)C(=O)c2ccccc2-3)cc1`: the inhibition was 21.1% (inactive).

Turning to `O=C(c1ccccc1)c1coc2c1C(=O)c1ccccc1C2=O`, the inhibition was 6.1% (inactive).

`COc1ccc(C(=O)c2c(C(F)(F)F)oc3c2C(=O)c2ccccc2C3=O)cc1`: the inhibition was 9.03% (inactive).

With `Cc1ccc(C(=O)c2coc3ccc(O)cc23)cc1`, the inhibition is 2.6% (inactive).

For the compound `Cc1oc2c(c1C(=O)c1ccc(Cl)cc1)C(=O)C(=O)c1ccccc1-2`, the inhibition is 28% (inactive).

As for `CN1CCN(CCCNC(=O)Cn2ncc3c4ccccc4n(C)c3c2=O)CC1`, the inhibition was -0.7% (inactive).

Turning to `CCOc1ccc(C(=O)Nc2cccc(NC(=O)c3cccs3)c2)cc1[N+](=O)[O-]`, the inhibition is -6.19% (inactive).

For `COc1cc(OC)cc(C(=O)NCCCNC(=O)c2cccnc2)c1`, the inhibition was -1.78% (inactive).

For `Cc1nc(N2CCOCC2)[nH]c(=O)c1CCC(C)C`, the inhibition was -3.29% (inactive).

Regarding `CC(=C\C(=O)O)/C(=C\c1cccc2ccccc12)C(=O)O`, the inhibition was -1.16% (inactive).

For the compound `CCn1c(=S)sc2c(=O)n(-c3ccccc3)c(SCC(=O)NCc3ccco3)nc21`, the inhibition was 2.42% (inactive).

On to `CN1C[C@H]2CON(C)[C@H]2C[C@H]1c1cccc(-c2ccccc2)c1`, for which the inhibition was -6.62% (inactive). The inhibition under setting [1] was -3.38%.

In the case of `COc1ccc(-n2c(-c3ccc(Br)cc3)nc(=S)c3c2CCCC3)cc1`, the inhibition is -4.74% (inactive).

Regarding `CC(C)CCNC(=O)c1ccc(-n2cnc3cccnc32)cc1`, the inhibition was -2.72% (inactive).

Regarding `COc1ccc2cc(CCNC(=O)CCc3ccccc3)c(=O)[nH]c2c1`, the inhibition is 0.89% (inactive).

Take `O=C(Nc1ncn[nH]1)c1ccc(S(=O)(=O)N2CCOCC2)cc1`: the inhibition was -3.52% (inactive).

Take `COc1ccc(C2=CC(=O)CC(C)(C)C2)cc1`: the inhibition is 2.79% (inactive).

On to `COC(=O)c1ccc(C(C2C(=O)CC(C)(C)CC2=O)C2C(=O)CC(C)(C)CC2=O)cc1`, for which the inhibition was -3.89% (inactive).

As to `COc1cccc(C(C2C(=O)CC(C)(C)CC2=O)C2C(=O)CC(C)(C)CC2=O)c1`, the inhibition was 23.1% (inactive).

`COC(=O)COc1ccc(NC(=O)C(c2ccccc2)c2ccccc2)cc1`: the inhibition is -6.79% (inactive).

With `CC1(C)CC(=O)C(C(c2ccc(F)cc2)C2C(=O)CC(C)(C)CC2=O)C(=O)C1`, the inhibition was -0.73% (inactive).

`CC1(C)CC(=O)C(C(c2cccnc2)C2C(=O)CC(C)(C)CC2=O)C(=O)C1`: the inhibition is 12.3% (inactive). Moreover, the inhibition under setting [1] was -0.765%.

As to `CC(=O)N(C)N(C)c1cc(C)nc(N)n1`, the inhibition was 0.78% (inactive).

Turning to `Nn1cnnc1N/N=C/c1ccc(F)cc1`, the inhibition is 0.39% (inactive).

In the case of `COc1ccc(CNc2ccc(S(N)(=O)=O)cc2)c(OC)c1OC`, the inhibition was -2.41% (inactive).

Take `CCOc1ccc(NC(=O)N2CCCC2C(=O)NCC2CCCO2)cc1` (stereo unspecified): the inhibition is -7.19% (inactive).

Take `O=C1CCCc2oc3c(c21)CCCC3`: the inhibition was 0.9% (inactive).

`COCCN1C(=O)C(=O)/C(=C(/O)c2ccc3c(c2)OCCO3)C1c1ccc(C(=O)OC)cc1` (stereo unspecified): the inhibition was 0.56% (inactive).

Consider `COc1ccc(-c2csc(NC(=O)CSc3n[nH]c(C)n3)n2)cc1`, for which the inhibition is -3.23% (inactive).

For `COc1ccc(-c2csc(NC(=O)CSc3nc(C)cs3)n2)cc1`, the inhibition is -6.77% (inactive).

Consider `COc1ccccc1C(C)NCC(=O)NCc1ccc(C)cc1` (stereo unspecified), for which the inhibition is -3.92% (inactive).

Consider `Cc1nnc(SCC(=O)Nc2nnc(SCc3cccc(Br)c3)s2)s1`, for which the inhibition was 0.64% (inactive).

Regarding `CCCc1nc(SCC(=O)Nc2nc3c(s2)CCCC3)c2ccccc2n1`, the inhibition was 2.76% (inactive).

Consider `O=C1NN(c2ccccc2)C(=O)/C1=C\c1ccc2c(c1)OCO2`, for which the inhibition is 15.1% (inactive).

In the case of `O=C1c2cccc([N+](=O)[O-])c2C(=O)N1c1ccccc1`, the inhibition was 0% (inactive).

As to `COc1ccc(C(=Cc2ccccc2[N+](=O)[O-])C(=O)O)cc1`, the inhibition was -6.2% (inactive).

For `CCOc1ccc(C(=O)N/N=C/c2ccccc2[N+](=O)[O-])cc1`, the inhibition was -7.26% (inactive).

Consider `CN1C/C(=C/c2ccccc2[N+](=O)[O-])C(=O)/C(=C\c2ccccc2[N+](=O)[O-])C1`, for which the inhibition is 1.54% (inactive).

Take `CCOc1ccc(N2C(=O)C(=O)/C(=C(/O)c3ccccc3)C2c2ccccc2[N+](=O)[O-])cc1` (stereo unspecified): the inhibition is 13.8% (inactive).

As for `COc1ccc(N2C(=O)CSC2c2ccccc2[N+](=O)[O-])cc1` (stereo unspecified), the inhibition was 0.75% (inactive).

Take `COc1cc(/C=C2/C(=O)NN(c3ccc(C)c(Cl)c3)C2=O)cc([N+](=O)[O-])c1O`: the inhibition was 69.8% (inactive).

On to `CCc1noc(C)c1C(=O)NCCc1ccc(OC)c(OC)c1`, for which the inhibition is -2.74% (inactive).

For the compound `CCOC(=O)C1C(C)=C(Nc2ccc(OC)cc2)C(=O)N1c1ccc(OC)cc1` (stereo unspecified), the inhibition was -2.18% (inactive).

Regarding `O=C(Cn1cc([N+](=O)[O-])cn1)NCc1ccccc1Cl`, the inhibition was -6.16% (inactive).

Regarding `Cc1c(C2(O)CCCCC2)[nH]c2ccc(C#N)cc12`, the inhibition is 1.37% (inactive).

On to `O=C(O)/C=C\c1cc2c(cc1[N+](=O)[O-])OCO2`, for which the inhibition was 4.71% (inactive).

Regarding `CC1(C)OC(C)(C)/C(=C\c2ccccc2[N+](=O)[O-])C1=O`, the inhibition is -3.9% (inactive).

Take `O=C1NC(=O)C(=Cc2ccccc2[N+](=O)[O-])S1`: the inhibition was 13.1% (inactive).

For `O=C1NC(=S)N/C1=C/c1cc2c(cc1[N+](=O)[O-])OCO2`, the inhibition is 6.53% (inactive).

Consider `CCOC(=O)N1CCC(NC(=O)CSCc2nc(-c3ccccc3Cl)oc2C)CC1`, for which the inhibition is -1.81% (inactive).

For the compound `CCc1ccc(C)[n+](CC(=O)c2cccs2)c1`, the inhibition is -10.5% (inactive).

Turning to `O=C(c1cccnc1)N1CCN(S(=O)(=O)c2cccc(Cl)c2)CC1`, the inhibition is 2.63% (inactive).

For `Cc1cccc(CCNS(=O)(=O)c2ccc3c(c2)NC(=O)CS3)c1`, the inhibition was -3.63% (inactive).

Turning to `CSCCC(NC(N)=O)C(=O)Nc1ccc2ccccc2c1` (stereo unspecified), the inhibition was 3.12% (inactive).

As to `NC(=O)c1ccc(NC(=O)CNc2cc(S(=O)(=O)N3CCOCC3)ccc2N2CCCC2)cc1`, the inhibition was -2.57% (inactive).

`CCN(CC)C(=O)c1ccccc1NC(=O)CN1C(=O)c2ccccc2S1(=O)=O`: the inhibition is -2.2% (inactive).

On to `CC(=O)NNC(=O)CN1C(=O)/C(=C/c2ccccc2)SC1=S`, for which the inhibition was -2.32% (inactive).

For the compound `COc1cccc(/C=C2/SC(=S)N(CC(=O)NNC(=O)c3ccccc3O)C2=O)c1`, the inhibition is 2.67% (inactive).

As to `O=C(O)CN1C(=O)/C(=C\c2cccc(OC(=O)c3ccco3)c2)SC1=S`, the inhibition is 2.44% (inactive).

For the compound `O=C(O)COc1cccc(/C=C2/SC(=S)N(Cc3ccccc3)C2=O)c1`, the inhibition is 13.1% (inactive).

With `O=C1/C(=C\c2cccc(O)c2)SC(=S)N1Cc1ccccc1`, the inhibition was -14.8% (inactive).

Turning to `CN1C(=O)/C(=C\c2cccc(OCc3ccccc3)c2)SC1=S`, the inhibition is 5.28% (inactive).

As to `COc1cccc(/C=C2/SC(=S)N(CC(=O)NNC(=O)c3ccccc3OC)C2=O)c1`, the inhibition is 4.13% (inactive).

Regarding `O=C(CN1C(=O)/C(=C/c2cccc(Cl)c2)SC1=S)NC1C=CS(=O)(=O)C1` (stereo unspecified), the inhibition was -2.72% (inactive).

In the case of `COc1ccccc1CC(=O)OCC(=O)N1CCN(c2ccc(F)cc2)CC1`, the inhibition is -10.1% (inactive).

For `Cc1[nH]c(C)c(S(=O)(=O)N2CCN(c3cccc(Cl)c3)CC2)c1C(=O)N1CCCCC1`, the inhibition was -6.81% (inactive).

`CC(C)CCN(C(=O)C1CCCC1)c1c(N)n(Cc2ccccc2)c(=O)[nH]c1=O`: the inhibition was 0.73% (inactive).

Consider `COCCn1c(C)cc(C(=O)CSc2nnnn2C2CCCC2)c1C`, for which the inhibition is -0.76% (inactive).

Turning to `CCOP(=O)(OCC)c1nc(/C=C/c2ccccc2)oc1NCc1ccc(OC)cc1`, the inhibition is -2.05% (inactive).

Consider `O=S(=O)(Cc1ccccc1)Nc1ccccc1`, for which the inhibition was 1.96% (inactive). In addition, the inhibition under setting [1] is -2.12%.

For the compound `Cc1ccc(NS(=O)(=O)Cc2ccccc2)nc1`, the inhibition was -2.96% (inactive).

For the compound `CNC(=O)NC(=S)NC(=O)c1ccccc1Cl`, the inhibition is 2.96% (inactive).

`Cc1ccc2c(c1)c(C1=NC(=S)NC1=O)c(O)n2C`: the inhibition is -5.15% (inactive).

As to `COc1cc2c3c(c1)c(C1=NC(=S)NC1=O)c(O)n3C(C)(C)C=C2C`, the inhibition is 5.22% (inactive).

`CC1(C)O[C@@H]2[C@H](O1)[C@@H](CO)O[C@H]2n1cc(Br)c(=O)[nH]c1=O`: the inhibition was -17.6% (inactive).

Regarding `NCCCC[C@@H]1NC(=O)c2cc([N+](=O)[O-])cc(F)c2NCCCC[C@@H](C(N)=O)NC(=O)CNC1=O`, the inhibition is -4.1% (inactive).

As to `O=C(NCc1ccco1)c1nnc(Cc2ccc(F)cc2)o1`, the inhibition is 2.07% (inactive).

`COc1ccc(-c2cc(-c3ccccc3)c(C#N)c(SCC(=O)O)n2)cc1`: the inhibition was 14% (inactive).

As to `N#Cc1c(-c2ccc(Cl)cc2)cc(-c2ccccc2)nc1SCC(=O)O`, the inhibition is 1.16% (inactive).

In the case of `O=C(O)c1cccc2c1/C(=N/Nc1ccc([N+](=O)[O-])cc1[N+](=O)[O-])c1ccccc1-2`, the inhibition was 20.5% (inactive).

Regarding `CC(=O)Nc1ccc(NC(=O)c2nc(S(=O)(=O)Cc3ccccc3)ncc2Cl)cc1`, the inhibition was -50.4% (inactive).

Take `Cc1cccc(CS(=O)(=O)c2ncc(Cl)c(C(=O)NCc3ccccc3)n2)c1`: the inhibition is -74.2% (inactive).

As for `COC(=O)c1ccc(NC(=O)c2nc(S(=O)(=O)Cc3cccc(C)c3)ncc2Cl)cc1`, the inhibition was -59.7% (inactive).

Take `CSc1ncc(Cl)c(C(=O)Nc2nnc(SC)s2)n1`: the inhibition was 5.42% (inactive).

In the case of `Cc1ccc(NC(=O)c2nc(S(=O)(=O)Cc3ccccc3)ncc2Cl)cc1`, the inhibition was -43.4% (inactive).

For the compound `Cc1nnc(NC(=O)c2nc(S(=O)(=O)Cc3ccccc3C)ncc2Cl)s1`, the inhibition is 27.3% (inactive).

`Cc1nnc(NC(=O)c2nc(S(=O)(=O)Cc3ccccc3)ncc2Cl)s1`: the inhibition was 19.6% (inactive).

As for `Cc1ccccc1CS(=O)(=O)c1ncc(Cl)c(C(=O)Nc2ccc(F)cc2)n1`, the inhibition was -55.8% (inactive).

One may read the inhibition as the relative decrease from the control value, in per cent.
